# In PubChem BioAssay (EPA / NIEHS):
# Records with an inconclusive call do not appear. Active and inactive are the calls of the source. How the source made its calls, unless noted: active means hit-call score of the fitted dose curve at least 0.9, where 1 is the maximum; inconclusive means response in the unintended direction; inactive means score below 0.9.
# Columns and labels:
# [1] = CCTE_Mundy_HCI_Cortical_Synap_Neur_Matur_SynapseCount: CCTE's Synaptogenesis and Neurite Maturation Assay in rat cortical cells for Synapse Count, Mundy Lab (AID 2284218; active means hit-call score of the fitted dose curve at least 0.9, where 1 is the maximum; inactive means score below 0.9)
# Method in brief: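 Primary rat cortical culture; AraC DIV 5 to arrest glia; compound + media change DIV 7; terminated DIV 12. PFA/Hoechst fix, anti-MAP2 + anti-synaptophysin immunostain; HCI synapse count/neuron; DMSO = baseline.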
# [2] = CCTE_Mundy_HCI_hN2_NOG_NeuriteCount: CCTE's Neurite Outgrowth Assay in human hN2 cells for Neurite Count, Mundy Lab (AID 2284219)
# Method in brief: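 In this morphology assay, hNP1-derived neurons received test chemical 2 h post-plating and were fixed two days later in warm paraformaldehyde/sucrose containing Hoechst 33342. Neurites, labelled by rabbit anti-βIII-tubulin (1:800) and Alexa Fluor-488 (1:500), were counted automatically.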
# [3] = CCTE_Mundy_HCI_hN2_NOG_NeuriteLength: CCTE's Neurite Outgrowth Assay in human hN2 cells for Neurite Length, Mundy Lab (AID 2284220)
# Method in brief: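 Using βIII-tubulin immunofluorescence and Hoechst nuclear counterstain, this component quantifies neurite length in hNP1-derived neurons.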
# [4] = CCTE_Mundy_HCI_hN2_NOG_NeuronCount: CCTE's Neurite Outgrowth Assay in human hN2 cells for Neuron Count, Mundy Lab (AID 2284221)
# Method in brief: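 Read-out is the number of betaIII-tubulin-positive neurons imaged by automated high-content analysis, with DMSO as negative control.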
# [5] = CCTE_Mundy_HCI_Cortical_Synap_Neur_Matur_NeuriteCount: CCTE's Synaptogenesis and Neurite Maturation Assay in rat cortical cells for Neurite Count, Mundy Lab (AID 2284222; active means hit-call score of the fitted dose curve at least 0.9, where 1 is the maximum; inactive means score below 0.9)
# Method in brief: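 In this multiplexed morphology readout, rat primary cortical neurons are fixed at DIV 12 following dosing at DIV 7 and stained for MAP2, synaptophysin and nuclei. High-content image analysis yields neurite count.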
# [6] = CCTE_Mundy_HCI_Cortical_Synap_Neur_Matur_CellBodySpotCount: CCTE's Synaptogenesis and Neurite Maturation Assay in rat cortical cells for Cell Body Spot Count, Mundy Lab (AID 2284223; active means hit-call score of the fitted dose curve at least 0.9, where 1 is the maximum; inactive means score below 0.9)
# Method in brief: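 Read-out: cell body-associated synaptophysin puncta per neuron, imaged after MAP2, synaptophysin and Hoechst staining. Rat cortical cells, AraC DIV 5, chemical dosing DIV 7, fixation DIV 12. Activity fitted in positive direction relative to DMSO baseline.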
# [7] = CCTE_Mundy_HCI_hNP1_Pro_ResponderAvgInten: CCTE's Proliferation Assay in human neuroprogenitor cells, Mundy Lab (AID 2284224);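 further: human neural progenitor cells hNP1 derived from WA09 embryonic stem cells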
# Method in brief: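 Human neuroprogenitors (hNP1, WA09 lineage) receive test chemical after 40 to 44 hours of attachment. A four-hour BrdU pulse begins twenty hours later, followed by fixation and high content imaging; signal is referenced to DMSO controls.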
# [8] = CCTE_Mundy_HCI_Cortical_NOG_NeuronCount: CCTE's Neurite Outgrowth Assay in rat cortical cells for Neuron Count, Mundy Lab (AID 2284236);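 further: neurons counted by imaging betaIII-tubulin and Hoechst stained cortical cells; cells exposed to compound for about 48 hours before fixation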
# Method in brief: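 Read-out: neuron number by high-content imaging of betaIII-tubulin (Alexa Fluor-488) and Hoechst-labelled rat primary cortical cells.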
# [9] = CCTE_Mundy_HCI_Cortical_NOG_BPCount: CCTE's Neurite Outgrowth Assay in rat cortical cells for Branch Point Count, Mundy Lab (AID 2284237; active means hit-call score of the fitted dose curve at least 0.9, where 1 is the maximum; inactive means score below 0.9;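 further: branch points counted about two days after chemical exposure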)
# Method in brief: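 Measured 50.33 h after dosing, this morphology endpoint uses rat primary cortical cultures labelled for betaIII-tubulin. Branch points are quantified by high-content imaging, with DMSO as negative control and baseline.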
# [10] = CCTE_Mundy_HCI_hNP1_Casp3_7: CCTE's Caspase-Glo 3/7 Assay in human neuroprogenitor cells for Apoptosis, Mundy Lab (AID 2284240; active means hit-call score of the fitted dose curve at least 0.9, where 1 is the maximum; inactive means score below 0.9)
# Method in brief: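 Neuroepithelial-lineage stem cells from WA09 embryonic cells were treated with chemicals after 40–44 h of culture. Twenty-four hours later, caspase-3/7 activation was detected luminescently after a 30 min room-temperature reagent step, with DMSO as baseline.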
# [11] = CCTE_Mundy_HCI_hNP1_CellTiter: CCTE's Cell Titer-Glo 2 Assay in human neuroprogenitor cells for Viability, Mundy Lab (AID 2284241);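 further: a hit is a drop in ATP luminescence versus DMSO meaning reduced viability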
# Method in brief: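 Measures ATP content in human neural progenitors derived from WA09 embryonic cells. Read-out at 26.5 hours after dosing, with DMSO serving as the negative control and baseline.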
# [12] = CCTE_Mundy_HCI_Cortical_Synap_Neur_Matur_NeuronCount: CCTE's Synaptogenesis and Neurite Maturation Assay in rat cortical cells for Neuron Count, Mundy Lab (AID 2284242);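 further: hits reduce neuron count versus DMSO baseline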
# Method in brief: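 Neuron number was scored by automated high-content imaging of Hoechst- and MAP2-labelled rat primary cortical cells. Glial growth was arrested with AraC at DIV 5, compounds were applied from DIV 7, and cultures ended at DIV 12.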
smiles,measurement,setting,value
CNCCC(Oc1ccc(C(F)(F)F)cc1)c1ccccc1 (configuration not stated),AC50,[1],9.16 µM (active)
same,AC50,[2],12.3 µM (active)
same,AC50,[3],12.9 µM (active)
same,AC50,[4],11 µM (active)
same,AC50,[5],11.6 µM (active)
same,outcome,[6],inactive
same,outcome,[7],inactive
same,AC50,[8],16 µM (active)
same,AC50,[9],10.9 µM (active)
same,AC50,[10],12.7 µM (active)
same,AC50,[11],20.7 µM (active)
same,AC50,[12],5.97 µM (active)
